Screening results as filed in PubChem BioAssay.
nsP2pro inh: Primary qHTS for inhibitors of NSP2Pro chikungunya virus (CHIKV) | Potency, µM (top dose mostly 24.9 µM), most hits filed as inhibitors | FRET peptide cleavage, nsP2pro, fluorescence 1 h | hit rate 1.1% among 31,000; note: nearly all actives have a fitted effect of over 60% in size
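Purified recombinant nsP2pro (150 nM final) in 10 mM Tris-HCl pH 8.0 with 0.01% Tween 20 was preincubated 15 min at room temperature with compound (7 concentrations, up to 25 uM). FRET peptide 2 substrate (2.5 uM final) was then added; fluorescence was read after 1 h.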
nsP2 cell sec: Secondary cell base assay for inhibitors of NSP2Pro Chikungunya virus (CHIKV). shares compounds with nsP2pro inh. cell-based CHIKV nsP2 protease reporter assay. hit rate 10% among 450. Potency, µM (doses to about 51.1 µM), hits mostly inhibitors; note: nearly all actives have a fitted effect of over 70% in size
NSP2 full ctr: Selectivity profile for inhibitors of NSP2Pro chikungunya virus (CHIKV): Full length NSP2 enzyme counterscreen (CHIKV-NSP2) | AID 1964101, 2024 | Potency, µM (doses to about 50.7 µM), usual class: inhibitors | shares compounds with nsP2pro inh | Full-length CHIKV NSP2 protease enzymatic counterscreen | hit rate 39% among 410; note: nearly all actives have a fitted effect of over 65% in size
Furin counterscr: Selectivity profile for inhibitors of NSP2Pro chikungunya virus (CHIKV): Human furin counterscreen. Recombinant human furin enzymatic counterscreen, fluorogenic substrate. hit rate 6% among 410. AID 1964102, 2024. Potency, µM (titrated, usually from 50.6 µM), usual class: inhibitors. shares compounds with nsP2pro inh
Target sequence (P09958 whole entry, looked up): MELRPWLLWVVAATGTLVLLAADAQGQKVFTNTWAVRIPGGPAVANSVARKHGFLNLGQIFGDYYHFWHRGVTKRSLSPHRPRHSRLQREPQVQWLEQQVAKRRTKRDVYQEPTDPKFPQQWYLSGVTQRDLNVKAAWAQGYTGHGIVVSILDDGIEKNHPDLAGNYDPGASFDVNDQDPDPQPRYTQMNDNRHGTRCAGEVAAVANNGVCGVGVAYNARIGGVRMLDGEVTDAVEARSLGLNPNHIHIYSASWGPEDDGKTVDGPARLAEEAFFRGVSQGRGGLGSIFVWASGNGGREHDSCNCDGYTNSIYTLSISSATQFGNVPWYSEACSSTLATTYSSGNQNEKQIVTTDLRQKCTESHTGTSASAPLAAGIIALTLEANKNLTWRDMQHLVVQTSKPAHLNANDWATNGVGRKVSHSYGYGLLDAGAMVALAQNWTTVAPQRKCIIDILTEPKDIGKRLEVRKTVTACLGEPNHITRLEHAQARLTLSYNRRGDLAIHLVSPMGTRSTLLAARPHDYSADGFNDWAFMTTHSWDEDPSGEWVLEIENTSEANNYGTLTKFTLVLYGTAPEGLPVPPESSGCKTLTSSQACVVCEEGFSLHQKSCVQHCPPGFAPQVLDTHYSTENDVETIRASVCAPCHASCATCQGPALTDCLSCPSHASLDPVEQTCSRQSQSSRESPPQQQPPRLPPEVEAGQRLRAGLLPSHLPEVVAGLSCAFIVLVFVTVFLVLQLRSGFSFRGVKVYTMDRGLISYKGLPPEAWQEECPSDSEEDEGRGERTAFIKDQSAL
NS23 peptide cs: Selectivity profile for inhibitors of NSP2Pro chikungunya virus (CHIKV): Endogenous NS2/3 peptide Counterscreen. AID 1964103, 2024. shares compounds with nsP2pro inh. Purified CHIKV nsP2 protease, endogenous NS2/3 peptide cleavage. hit rate 34% among 410. Potency, µM (series often up to 51 µM), most hits filed as inhibitors; note: nearly all actives have a fitted effect of over 55% in size
Papain cs: Selectivity profile for inhibitors of NSP2Pro chikungunya virus (CHIKV): Papain Counterscreen; AID 1964104, 2024; shares compounds with nsP2pro inh; hit rate 5% among 410; Potency, µM (titrated, usually from 51 µM), actives largely listed as inhibitors; purified papain protease activity, enzymatic inhibition
nsP2pro confirm: Confirmatory qHTS for inhibitors of NSP2Pro chikungunya virus (CHIKV) | CHIKV nsP2 protease enzymatic activity, qHTS | AID 1964105, 2024 | Potency, µM (highest dose often 25.5 µM), actives largely listed as inhibitors | shares compounds with nsP2pro inh | hit rate 43% among 410; note: nearly all actives have a fitted effect of over 75% in size
HCV NS3 4A cs: Selectivity profile for inhibitors of NSP2Pro chikungunya virus (CHIKV): NS34A-HCV Counterscreen | AID 1964106, 2024 | shares compounds with nsP2pro inh | Potency, µM (doses to about 50.9 µM), actives largely listed as inhibitors | hit rate 20% among 410 | HCV NS3/4A protease biochemical counterscreen; note: nearly all actives have a fitted effect of over 55% in size
Each line names hits and unclear results; the compound was inactive in the other large screens (follow-up assays come after a bar, where shown); ! = not active in a repeat. The entries come from a sample that favours hits as a whole. Calls come from the whole dose curve.

CCn1nc2n(c1=O)CCN(Cc1cc(C)ccc1C)C2=O	none
CCN1CCN(c2ncc3c(n2)CCN(Cc2ccc(OC(C)C)cc2)C3)CC1	none
OCCc1ccc(O[C@@H]2O[C@H](CO)[C@@H](O)[C@H](O)[C@H]2O)cc1	none
COC(=O)Nc1cc(C2CC2)nn1C	none
Cc1nn(CCC#N)c(C)c1[C@@H]1C=C[C@@H](NCc2ccc(C(C)C)cc2)C1	nsP2pro inh inconclusive | nsP2 cell sec inactive | NSP2 full ctr 5.95µM | Furin counterscr inactive | NS23 peptide cs 16.8µM | Papain cs inactive | nsP2pro confirm 11.6µM | HCV NS3 4A cs 4.21µM
CCOC(=O)c1c(NC(=O)CCCOc2ccc(C(C)(C)C)cc2)sc2c1CCCC2	none
Fc1ccccc1C1=NC(c2ccc(C(F)(F)F)cc2)=Nc2ccccc2N1	none
O=C1NN=C(c2ccccn2)C12CCN([S+](=O)([O-])c1cccc(C(F)(F)F)c1)CC2	none
COc1ccc(-n2c(Cc3ccccc3)nnc2SCc2nc(-c3ccccc3C)no2)cc1	none
Brc1ccc(CN2CCc3nc(N4CCN(c5ncccn5)CC4)ncc3C2)cc1	none
Cc1ccsc1CN1CCc2nc(N3CCN(c4ccccc4F)CC3)ncc2C1	none
O=C(OC1C[C@H]2CC[C@@H](C1)[N+]21CCCC1)C(O)(c1ccccc1)c1ccccc1 (stereo partly drawn)	none
COc1ccc(-c2noc(C(=O)NC(C)C)c2[C@H](C)O)cc1	none
Cc1cc2oc(C(=O)Nc3sc4c(c3C(=O)NCc3ccco3)CCC4)cc(=O)c2cc1C	none
Cc1cccc(-n2cnc3cc(C(=O)N4CCCC4)ccc32)c1	none
CC(=O)N1CC2(CCCN2Cc2cccc(C(N)=O)c2)Cc2ccccc21 (stereo not drawn)	none
Cc1ccc(C2=NC3(CCN(C(=O)COc4cccc(C)c4)CC3)ON2)cc1	none
COCC1CN(Cc2ccc(OC)cc2)CC12CCNCC2 (stereo not drawn)	none
COC(=O)c1c(NC(=O)CCCOc2ccc(C)cc2)sc2c1C(C(=O)OC)CC2 (stereo not drawn)	nsP2pro inh 2.13µM | nsP2 cell sec 18.3µM | NSP2 full ctr inconclusive | Furin counterscr inactive | NS23 peptide cs 11.6µM | Papain cs inactive | nsP2pro confirm 7.11µM | HCV NS3 4A cs inactive
CCCCCS(=O)(=O)c1oc(-c2cccs2)nc1S(=O)(=O)c1ccc(C)cc1	none
CCOC(=O)c1c(Nc2ccccc2)nnc(-c2ccccc2)c1-c1ccccc1	none
O=C(O)[C@@H](O)[C@H](O)[C@H](O)[C@@H](O)C(=O)O	none
CC(NC(=O)c1cc2sccc2n1Cc1ccc(F)cc1)c1ccccc1 (stereo not drawn)	none
COc1ccc(NC(=O)CSC2=Nc3ccccc3C3=NC(CCC(=O)NCc4cccs4)C(=O)N23)cc1 (stereo not drawn)	none
O=C(Cn1c(=O)n(Cc2ccc(F)cc2)c(=O)c2sc3ccccc3c21)NCc1ccccc1	none
CC(C)OC(=O)CCC/C=C\C[C@@H]1[C@@H](CC[C@@H](O)CCc2ccccc2)[C@H](O)C[C@@H]1O	none
Cc1cccc(CNc2ccc(S(=O)(=O)Nc3nccs3)cc2)c1O	none
CCCCS(=O)(=O)c1oc(-c2cccs2)nc1S(=O)(=O)c1ccc(F)cc1	nsP2pro inh inconclusive | nsP2 cell sec 3.66µM | NSP2 full ctr 5.8µM | Furin counterscr inactive | NS23 peptide cs 8.19µM | Papain cs inactive | nsP2pro confirm 5.04µM | HCV NS3 4A cs inactive
CC(C)=CCCC1(C)C=Cc2c(O)c3c(c(CC=C(C)C)c2O1)OC12C(=CC4CC1C(C)(C)OC2(C/C=C(/C)C(=O)O)C4=O)C3=O (stereo not drawn)	nsP2pro inh inconclusive | nsP2 cell sec inconclusive | NSP2 full ctr inactive | Furin counterscr inactive | NS23 peptide cs inconclusive | Papain cs inactive | nsP2pro confirm inconclusive | HCV NS3 4A cs inactive
CNc1nc2c(s1)C(c1cccc(F)c1)CC(=O)N2 (stereo not drawn)	nsP2pro inh 3.16µM | nsP2 cell sec inactive | NSP2 full ctr inconclusive | Furin counterscr inactive | NS23 peptide cs 10.3µM | Papain cs inactive | nsP2pro confirm 5.65µM | HCV NS3 4A cs inactive
S=C(Nc1ccccn1)c1ccccn1	none
O=C1CCN(Cc2ccncc2)CCCC(CO)CCN1 (stereo not drawn)	none
CCCNC(=O)N[C@@H]1CCC[C@@H](C(=O)N(CC)CC)CC(=O)N(C)C1	nsP2pro inh 5.6µM | nsP2 cell sec inactive | NSP2 full ctr 24µM | Furin counterscr inconclusive | NS23 peptide cs 17µM | Papain cs inactive | nsP2pro confirm 8.2µM | HCV NS3 4A cs inconclusive
c1nc(N2CCOCC2)c2c3c(sc2n1)CN(CC1CCCCC1)CC3	none
COc1cc(C(=O)OC[C@@]2(O)CO[C@@H](O[C@H]3[C@H](Oc4ccc(O)cc4)O[C@H](CO)[C@@H](O)[C@@H]3O)[C@@H]2O)cc(OC)c1O	none
CCC(C(=O)NCc1c(C)ncc2c1CCNC2)n1cccn1 (stereo not drawn)	none
CCCCOC(=O)c1ccc(NC(=O)Cc2coc3c(C)c(C)ccc23)cc1	none
O=C1Nc2ccccc2/C1=C\c1ccc([N+](=O)[O-])cc1	none
Cc1ccc(-n2nc(C)c([C@@H]3C=C[C@@H](NCc4ccc(F)cc4)C3)c2C)cc1Cl	none
Cc1ccc(S(=O)(=O)c2cn(Cc3cccc(F)c3)c3cc(N4CCCC4)c(F)cc3c2=O)cc1	none
CCN1CCC(N(Cc2ccc3c(c2)OCO3)C(=O)Nc2ccccc2OC)CC1	none
CC(O)(C#Cc1ccc2c(c1)N(c1nc(N)ncc1Cl)CC2)c1nccs1 (stereo not drawn)	nsP2pro inh 5.01µM! | nsP2 cell sec 2.06µM | NSP2 full ctr 7.3µM | Furin counterscr inconclusive | NS23 peptide cs 14.6µM | Papain cs inactive | nsP2pro confirm 2.25µM | HCV NS3 4A cs inconclusive
Oc1ccc([C@H]2CNCc3c2ccc(O)c3O)cc1O	nsP2pro inh 3.51µM | nsP2 cell sec inactive | NSP2 full ctr inconclusive | Furin counterscr inactive | NS23 peptide cs 23.1µM | Papain cs inactive | nsP2pro confirm 5.04µM | HCV NS3 4A cs 0.58µM
CC(=O)N1CCC(C(=O)N2CCn3nc(Cc4ccccc4)cc3C2)CC1	none
